20 compounds from PubChem BioAssay (NCATS) can be followed below.

Records with an inconclusive call do not appear. Activity calls are given as the source filed them. Unless noted, calls follow the shape of the dose curve; as a rule, active = well fitted inhibition curve with a large enough effect; inconclusive = small, poorly fitted or top-dose-only effect; inactive = flat fitted curve, though single readings scatter.

The nature of assay [1]: qHTS drug screen for cell cycle checkpoint inhibitors in PARPi-resistant BRCA-mutant ovarian cancer cell lines. (AID 1963452; calls by dose curve). Conditions: PEO1/OlaR viability, CellTiter-Glo luminescence, 96 h, stronger effect = lower value. The method, boiled down: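 PEO1, PEO4 and PEO1/OlaR ovarian cancer cells, 600 per well, exposed 96 h at 37C to a dilution series. Viability read by CellTiter-Glo luminescence, normalized to DMSO and empty wells; activity summarized as Z-AUC.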
In general terms: Quantitative high-throughput screening tests each substance at several concentrations.

Assay [2] is described as follows: qHTS for identification of novel therapeutic agents for treatment of microphthalmiaassociated transcription factor (MiT) renal cell carcinoma (RCC) (AID 1963991; calls by dose curve; also: potency is read from the fitted curve at half-maximal effect;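 as to z-score: curves scaled with 100% = DMSO viability and 0% = empty wells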). Conditions: CellTiter-Glo, 48 h; for z-score: stronger effect = lower value. The method, boiled down:
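UOK109/UOK124/UOK145 (TFE3 fusions, three partners); 500 cells/well; MIPE v4.0, 1912 cpds, 11 conc.; 48 h, 37 C; CellTiter-Glo, 15 min RT; lum. Norm.: DMSO 100%, empty 0%.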

Assay [3] can be described thus: qHTS profiling for inhibitors of Plasmodium falciparum proliferation (AID 504749). Also: nearly all actives have a fitted effect of over 60% in size. Also: potency is read from the fitted curve at half-maximal effect.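 As to activity, negative = inhibition: 0% = DMSO vehicle and full inhibition = artemisinin control.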 As to conditions: P. falciparum in erythrocytes, SYBR Green DNA, 72 h. The method, boiled down: (§1)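 Infected RBCs, 0.3% parasitemia/2.5% Hct final; cpd 72 h, 37 C, 5% CO2; lysis buffer with saponin/triton/SYBR Green I, o/n RT dark; FI 485/535; norm. to artemisinin (0.29 uM) and DMSO.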

The next assay deals with 3D7. Described as above. Conditions: P. falciparum in erythrocytes, SYBR Green DNA, 72 h; series mostly up to 28.7 µM. The method, boiled down:
as §1

A further assay has as its system 7G8. The description is as above. Conditions: P. falciparum in erythrocytes, SYBR Green DNA, 72 h; series mostly up to 28.7 µM. The method, boiled down: as §1
In another assay the test system is AA1029. The assay is described as above. As to conditions: P. falciparum in erythrocytes, SYBR Green DNA, 72 h; series mostly up to 28.7 µM. The method, boiled down: as §1
The subject of another assay is AS120. Described as above. Conditions: P. falciparum in erythrocytes, SYBR Green DNA, 72 h; series mostly up to 28.7 µM. The essentials: as §1
A further assay concerns ATS189. The description is as above. As to conditions: P. falciparum in erythrocytes, SYBR Green DNA, 72 h; series mostly up to 28.7 µM. The method, boiled down:
as §1

[4] abbreviates: measured here: PEO1 parental Z-AUC.
The mark [5] stands for this setting: TFE3-RCC UOK109 viability, measured here: UOK109 Z-AUC.
[6] abbreviates: TFE3-RCC viability, measured here: UOK124 Z-AUC.
[7] abbreviates: TFE3-RCC viability, measured here: UOK145 Z-AUC.
[8] abbreviates: at 28.7 µM (top of the series), parasite line A.
The mark [9] stands for this setting: at 28.7 µM (top of the series), parasite line B.

On to `NCC1(CC(=O)O)CCCCC1`, for which the Z-AUC in assay [1] is 0.463 (inactive); in assay [1] (setting [4]), 0.917; in assay [1] (measured here: PEO4 Z-AUC) it was -0.172. Besides, the z-score in assay [2] (setting [5]) was 0.318; in assay [2] (setting [6]), 0.516; in assay [2] (setting [7]) it was -0.0302. The activity, negative = inhibition in assay [3] (at 12.8 µM (top of the series), parasite line A) was 5.08% (inactive); in assay [3] (at 12.8 µM (top of the series), parasite line B) it was 1.35% (inactive). Also, the Potency entry in the assay with 3D7, with 7G8, with AA1029, with AS120 and in the assay on ATS189 was “inactive” throughout.

In the case of `C[C@@H]1O[C@@H](O[C@H]2C[C@@H](O)[C@]3(CO)[C@H]4[C@H](O)C[C@]5(C)[C@@H](C6=CC(=O)OC6)CC[C@]5(O)[C@@H]4CC[C@]3(O)C2)[C@H](O)[C@H](O)[C@H]1O`, the values for the Z-AUC in assay [1], in assay [1] (setting [4]) and in assay [1] (measured here: PEO4 Z-AUC) were -1.08 (inactive), -2.2 and -1.63, respectively. For the same compound, the Potency in assay [2] (TFE3-RCC UOK109 viability) is 0.0166 µM (active). In addition, the z-score in assay [2] (setting [5]) is -3.9; in assay [2] (setting [6]), -2.36; in assay [2] (setting [7]), -3.38.

In the case of `CN(C)[C@@H]1C(=O)C(C(N)=O)=C(O)[C@@]2(O)C(=O)C3=C(O)c4c(O)cccc4[C@@](C)(O)[C@H]3C[C@@H]12`, the results for the Z-AUC in assay [1], in assay [1] (setting [4]) and in assay [1] (measured here: PEO4 Z-AUC) were 1.23 (inactive), 0.408 and 1.42, respectively. The z-score in assay [2] (setting [5]) worked out at 1.21; in assay [2] (setting [6]), 0.89; in assay [2] (setting [7]) it was 1.72.

As for `COC1(CS(=O)c2ccccc2)CCN(CCc2c[nH]c3ccc(F)cc23)CC1` (stereo not drawn), the Z-AUC in assay [1] is 0.788 (inactive); in assay [1] (setting [4]), 0.436; in assay [1] (measured here: PEO4 Z-AUC) it was 0.362.

Take `COC[C@@H](NC(C)=O)C(=O)NCc1ccccc1`: the Z-AUC in assay [1] is -0.757 (inactive); in assay [1] (setting [4]), 0.116; in assay [1] (measured here: PEO4 Z-AUC), -0.684. Moreover, the z-score in assay [2] (setting [5]) was -0.0332; in assay [2] (setting [6]) it was 0.828; in assay [2] (setting [7]), 0.367.

Turning to `Cc1cccc(C)c1NC(=O)CN1CCCC1=O`, the Z-AUC in assay [1] is 0.64 (inactive); in assay [1] (setting [4]) it was 0.59; in assay [1] (measured here: PEO4 Z-AUC) it was 1.08. The figures for the z-score in assay [2] (setting [5]), in assay [2] (setting [6]) and in assay [2] (setting [7]) were 1.77, 0.0528 and 0.844, respectively.

Take `Cc1cccc(C)c1NC1=NCCCS1`: the results for the activity, negative = inhibition in assay [3] (setting [8]) and in assay [3] (setting [9]) were -16.9% (inactive) and -6.65% (inactive), respectively. The Potency result in the assay on 3D7 was “inactive”. Also, in the assay on 7G8, the Potency is 11.2 µM (active).

Regarding `CN(C)CCc1ccc(O)cc1`, the z-score in assay [2] (setting [5]) was 2.07; in assay [2] (setting [6]), 0.378; in assay [2] (setting [7]), 0.923. The activity, negative = inhibition in assay [3] (setting [8]) is -8.4% (inactive); in assay [3] (setting [9]), 2.47% (inactive). For the same compound, the Potency entry with 3D7, in the assay with 7G8, with AA1029, in the assay with AS120 and in the assay with ATS189 was “inactive” throughout.

On to `Nc1ccncc1`, for which the values for the activity, negative = inhibition in assay [3] (setting [8]) and in assay [3] (setting [9]) were 15.2% (inactive) and 1.68% (inactive), respectively. The Potency result in the assay on 3D7, in the assay on 7G8, in the assay on AA1029, with AS120 and in the assay with ATS189 was “inactive” in each case.

With `CC(CCc1ccccc1)NC(C)C(O)c1ccc(O)cc1` (stereo not drawn), the results for the activity, negative = inhibition in assay [3] (setting [8]) and in assay [3] (setting [9]) were 8.41% (inactive) and 8.3% (inactive), respectively. Also, the Potency result in the assay on 3D7 was “inactive”.

For the compound `CC1NCCOC1c1ccccc1` (stereo not drawn), the activity, negative = inhibition is 8.85% (inactive) in assay [3] (setting [8]) and 5.03% (inactive) in assay [3] (setting [9]). Besides, the Potency result in the assay on 3D7, in the assay on 7G8, in the assay on AA1029, with AS120 and in the assay on ATS189 was “inactive” each time.

For `CC[N+](CC)(CC)CC`, the activity, negative = inhibition in assay [3] (setting [8]) is 15.6% (inactive); in assay [3] (setting [9]), 17.3% (inactive). Further, the Potency result in the assay on 3D7, with 7G8, with AA1029, in the assay on AS120 and in the assay on ATS189 was “inactive” in each case.

As for `Oc1cccc2cccnc12`, the activity, negative = inhibition in assay [3] (setting [8]) was 4.36% (inactive); in assay [3] (setting [9]), -11.6% (inactive). Moreover, the Potency entry with 3D7, in the assay with 7G8, in the assay on AA1029, with AS120 and with ATS189 was “inactive” each time.

On to `Cc1ccc(-c2nc3ccc(C)cn3c2CC(=O)N(C)C)cc1`, for which the activity, negative = inhibition in assay [3] (setting [8]) is -4.35% (inactive); in assay [3] (setting [9]) it was -1.84% (inactive). Besides, the Potency result with 3D7, in the assay with 7G8, in the assay on AA1029, with AS120 and in the assay on ATS189 was “inactive” each time.

For the compound `NCC(O)c1ccc(O)cc1` (stereo not drawn), the values for the activity, negative = inhibition in assay [3] (setting [8]) and in assay [3] (setting [9]) were 10.2% (inactive) and 3.73% (inactive), respectively. The Potency result in the assay with 3D7, in the assay on 7G8, with AA1029, in the assay on AS120 and with ATS189 was “inactive” each time.

Turning to `CCCC(C)(COC(N)=O)COC(=O)NC(C)C` (stereo not drawn), the z-score in assay [2] (setting [5]) is -0.172; in assay [2] (setting [6]), 0.563; in assay [2] (setting [7]), 0.256. Besides, the figures for the activity, negative = inhibition in assay [3] (setting [8]) and in assay [3] (setting [9]) were 8.09% (inactive) and 15.9% (inactive), respectively. The Potency entry in the assay with 3D7, with 7G8, in the assay on AA1029, in the assay on AS120 and in the assay on ATS189 was “inactive” in each case.

For the compound `C=C1CC[C@@]2(O)[C@H]3Cc4ccc(O)c5c4[C@@]2(CCN3CC2CC2)[C@H]1O5`, the activity, negative = inhibition in assay [3] (setting [8]) was 9.27% (inactive); in assay [3] (setting [9]) it was 12.8% (inactive). For the same compound, the Potency entry with 3D7, in the assay with 7G8, with AA1029, with AS120 and with ATS189 was “inactive” throughout.

With `CCOP(=S)(OCC)Oc1cc(C)nc(C(C)C)n1`, the activity, negative = inhibition in assay [3] (setting [8]) was 5.69% (inactive); in assay [3] (setting [9]), 9.55% (inactive). The Potency result in the assay with 3D7, in the assay on 7G8, with AA1029, in the assay on AS120 and with ATS189 was “inactive” in each case.

Turning to `NCC(CC(=O)O)c1ccc(Cl)cc1` (stereo not drawn), the figures for the activity, negative = inhibition in assay [3] (setting [8]) and in assay [3] (setting [9]) were 6.71% (inactive) and 18.2% (inactive), respectively. Besides, the Potency result in the assay with 3D7, in the assay on 7G8, in the assay on AA1029, in the assay on AS120 and with ATS189 was “inactive” in each case.

In the case of `NCCc1cc(O)c(O)cc1O`, the activity, negative = inhibition is 7.16% (inactive) in assay [3] (setting [8]) and 11.4% (inactive) in assay [3] (setting [9]). Besides, the Potency result in the assay with 3D7, with 7G8, in the assay on AA1029, in the assay on AS120 and with ATS189 was “inactive” each time.
